{
  "source": "PubChem BioAssay AID1159580",
  "about": "(chemical genetic matrix, 2015)",
  "assay": "chemical genetic growth profiling, strain panel (AID 1159580);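 note: tested at 20 µM; growth read once vehicle control cultures reached saturation at 30 °C; 1 = growth at the plate median or of vehicle wells; lower values mean less growth of the strain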",
  "settings": "S. cerevisiae deletion strains, growth OD",
  "note": "The whole screen tested about 5,500 compounds, of which about 2,000 (36%) were called active. Roughly 18% stayed inconclusive and do not appear here. Some of the results follow. Unmarked numbers belong to inactive results. Cut-off read from the data, not from the text of the source: active = normalized growth mostly below about 0.91 (no sharp cut-off); inconclusive = no clear call, values can overlap the other calls; inactive = mostly above about 0.92.",
  "data": [
    {"compound": "O=C1OC(Nc2ccccc2SCc2ccccc2Cl)c2ccccc21", "note": "(stereo unspecified)", "values": [
      {"measurement": "normalized growth", "setting": "locus YAR019C, strain CDC15, active compounds read low", "value": 0.985},
      {"measurement": "normalized growth", "setting": "locus YBL105C, strain PKC1, active compounds read low", "value": 0.977},
      {"measurement": "normalized growth", "setting": "locus YBR135W, strain CKS1, active compounds read low", "value": 0.97},
      {"measurement": "normalized growth", "setting": "locus YBR136W, strain MEC1, active compounds read low", "value": 0.973},
      {"measurement": "normalized growth", "setting": "locus YBR160W, strain CDC28, active compounds read low", "value": 0.981},
      {"measurement": "normalized growth", "setting": "locus YDL017W, strain CDC7, active compounds read low", "value": 0.989},
      {"measurement": "normalized growth", "setting": "locus YDL028C, strain MPS1, active compounds read low", "value": 0.984},
      {"measurement": "normalized growth", "setting": "locus YDL101C, strain DUN1, active compounds read low", "value": 0.971},
      {"measurement": "normalized growth", "setting": "locus YDL108W, strain KIN28, active compounds read low", "value": 0.977},
      {"measurement": "normalized growth", "setting": "locus YDL132W, strain cdc53, active compounds read low", "value": 0.962},
      {"measurement": "normalized growth", "setting": "locus YDL214C, strain PRR2, active compounds read low", "value": 0.903},
      {"measurement": "normalized growth", "setting": "locus YDR052C, strain DBF4, active compounds read low", "value": 0.989},
      {"measurement": "normalized growth", "setting": "locus YDR054C, strain cdc34, active compounds read low", "value": 0.98},
      {"measurement": "normalized growth", "setting": "locus YDR226W, strain ADK1, active compounds read low", "value": 0.965},
      {"measurement": "normalized growth", "setting": "locus YDR477W, strain SNF1, active compounds read low", "value": 0.928},
      {"measurement": "normalized growth", "setting": "locus YER123W, strain YCK3, active compounds read low", "value": 0.89},
      {"measurement": "normalized growth", "setting": "locus YER133W, strain GLC7, active compounds read low", "value": 0.897},
      {"measurement": "normalized growth", "setting": "locus YFL009W, strain cdc4, active compounds read low", "value": 0.97},
      {"measurement": "normalized growth", "setting": "locus YFL029C, strain CAK1, active compounds read low", "value": 0.971},
      {"measurement": "normalized growth", "setting": "locus YFR003C, strain YPI1, active compounds read low", "value": 0.983},
      {"measurement": "normalized growth", "setting": "locus YFR019W, strain FAB1, active compounds read low", "value": 0.886},
      {"measurement": "normalized growth", "setting": "locus YFR028C, strain CDC14, active compounds read low", "value": 0.967},
      {"measurement": "normalized growth", "setting": "locus YGR040W, strain KSS1, active compounds read low", "value": 0.899},
      {"measurement": "normalized growth", "setting": "locus YGR052W, strain FMP48, active compounds read low", "value": 0.87},
      {"measurement": "normalized growth", "setting": "locus YGR092W, strain DBF2, active compounds read low", "value": 0.855},
      {"measurement": "normalized growth", "setting": "locus YHR030C, strain SLT2, active compounds read low", "value": 0.867},
      {"measurement": "normalized growth", "setting": "locus YHR079C, strain IRE1, active compounds read low", "value": 0.905},
      {"measurement": "normalized growth", "setting": "locus YHR082C, strain KSP1, active compounds read low", "value": 0.948},
      {"measurement": "normalized growth", "setting": "locus YHR205W, strain SCH9, active compounds read low", "value": 0.798},
      {"measurement": "normalized growth", "setting": "locus YIL147C, strain SLN1, active compounds read low", "value": 0.977},
      {"measurement": "normalized growth", "setting": "locus YJL095W, strain BCK1, active compounds read low", "value": 0.814},
      {"measurement": "normalized growth", "setting": "locus YJL128C, strain PBS2, active compounds read low", "value": 0.937},
      {"measurement": "normalized growth", "setting": "locus YJL157C, strain FAR1, active compounds read low", "value": 0.905},
      {"measurement": "normalized growth", "setting": "locus YJR016C, strain ILV3, active compounds read low", "value": 0.98},
      {"measurement": "normalized growth", "setting": "locus YJR066W, strain TOR1 (second series), active compounds read low", "value": 0.846},
      {"measurement": "normalized growth", "setting": "locus YJR066W, strain TOR1, active compounds read low", "value": 0.914},
      {"measurement": "normalized growth", "setting": "locus YKL048C, strain ELM1, active compounds read low", "value": 0.963},
      {"measurement": "normalized growth", "setting": "locus YKL067W, strain YNK1, active compounds read low", "value": 0.908},
      {"measurement": "normalized growth", "setting": "locus YKL101W, strain HSL1, active compounds read low", "value": 0.907},
      {"measurement": "normalized growth", "setting": "locus YKL193C, strain SDS22, active compounds read low", "value": 0.979},
      {"measurement": "normalized growth", "setting": "locus YKL203C, strain TOR2, active compounds read low", "value": 0.93},
      {"measurement": "normalized growth", "setting": "locus YLR113W, strain HOG1, active compounds read low", "value": "0.832 (active)"},
      {"measurement": "normalized growth", "setting": "locus YLR133W, strain CKI1, active compounds read low", "value": 0.899},
      {"measurement": "normalized growth", "setting": "locus YLR403W, strain SFP1, active compounds read low", "value": 0.83},
      {"measurement": "normalized growth", "setting": "locus YML070W, strain DAK1, active compounds read low", "value": 0.903},
      {"measurement": "normalized growth", "setting": "locus YMR001C, strain CDC5, active compounds read low", "value": 0.98},
      {"measurement": "normalized growth", "setting": "locus YMR205C, strain PFK2 (second series), active compounds read low", "value": 0.912},
      {"measurement": "normalized growth", "setting": "locus YMR277W, strain FCP1, active compounds read low", "value": 0.979},
      {"measurement": "normalized growth", "setting": "locus YNL006W, strain LST8, active compounds read low", "value": 0.975},
      {"measurement": "normalized growth", "setting": "locus YNL020C, strain ARK1, active compounds read low", "value": 0.916},
      {"measurement": "normalized growth", "setting": "locus YNL161W, strain CBK1, active compounds read low", "value": 0.976},
      {"measurement": "normalized growth", "setting": "locus YNL183C, strain NPR1, active compounds read low", "value": 0.909},
      {"measurement": "normalized growth", "setting": "locus YNL207W, strain RIO2, active compounds read low", "value": 0.968},
      {"measurement": "normalized growth", "setting": "locus YNL222W, strain SSU72, active compounds read low", "value": 0.974},
      {"measurement": "normalized growth", "setting": "locus YNL307C, strain MCK1 (second series), active compounds read low", "value": 0.862},
      {"measurement": "normalized growth", "setting": "locus YOL078W, strain AVO1, active compounds read low", "value": 0.97},
      {"measurement": "normalized growth", "setting": "locus YOL136C, strain PFK27, active compounds read low", "value": 0.854},
      {"measurement": "normalized growth", "setting": "locus YOR061W, strain CKA2, active compounds read low", "value": 0.888},
      {"measurement": "normalized growth", "setting": "locus YOR119C, strain RIO1, active compounds read low", "value": 0.964},
      {"measurement": "normalized growth", "setting": "locus YOR231W, strain MKK1, active compounds read low", "value": 0.895},
      {"measurement": "normalized growth", "setting": "locus YOR329C, strain SCD5, active compounds read low", "value": 0.984},
      {"measurement": "normalized growth", "setting": "locus YPL031C, strain PHO85, active compounds read low", "value": 0.912},
      {"measurement": "normalized growth", "setting": "locus YPL153C, strain RAD53, active compounds read low", "value": 0.934},
      {"measurement": "normalized growth", "setting": "locus YPL204W, strain HRR25, active compounds read low", "value": 0.882},
      {"measurement": "normalized growth", "setting": "locus YPL209C, strain IPL1, active compounds read low", "value": 0.978},
      {"measurement": "normalized growth", "setting": "locus YPL256C, strain CLN2, active compounds read low", "value": 0.953},
      {"measurement": "normalized growth", "setting": "locus YPR025C, strain CCL1, active compounds read low", "value": 0.984},
      {"measurement": "normalized growth", "setting": "locus YPR106W, strain ISR1, active compounds read low", "value": 0.976},
      {"measurement": "normalized growth", "setting": "locus YPR111W, strain DBF20, active compounds read low", "value": 0.955},
      {"measurement": "normalized growth", "setting": "strain NNK1, active compounds read low", "value": 0.971},
      {"measurement": "normalized growth", "setting": "strain TSCII, active compounds read low", "value": 0.965}
    ]}
  ]
}
